In all, about 68,000 compounds went through this assay and about 2,700 (4%) showed an effect of 50% or more. The entries come from a sample that favours strong results as a whole.

This assay deals with Plasmodium berghei. Briefly: Screen against P. berghei liver stage (PbLuc), transformed with Luciferase, at 2uM. It counts as functional, HepG2. To be noted: tested at 2 uM.
Take `CCOC(=O)NC(CNC(=O)c1ncccn1)CC(C)C` (configuration not stated): the INHIBITION is reported as 2.41%.
With `CCN1CCCC1CN(Cc1ccoc1)CC1CCN(CCOC)CC1` (configuration not stated), the INHIBITION was found to be 42.2%.
Take `Cc1nonc1C(=O)N1CCc2c(ncn2CCc2ccccc2)C1`: the INHIBITION amounted to 17.2%.
The result for `Cc1ccc(CN2CCn3c(C(=O)N(C)C)cnc3C2)cc1` reads 7.77%.
The figure for `c1c(CN2CCCC2)nc2n1CCNC2` is -102.41%; for `CCC(=O)N1CCC(c2ncc3c(n2)CCNC3)CC1` it is 95.75%; for `COCCN1CC[C@@H]2O[C@@H](COCC(=O)N3CCCC3)CC[C@@H]21` it is -14.49%.
The result for `OCCN1CCN(CC(O)c2cc(Cl)ccc2Cl)CC1` (configuration not stated) reads -21.76%; that for `Nc1cc2c(nn1)CCN(C(=O)C1CCc3ccccc31)C2` (configuration not stated), 16.89%.
In the case of `CC(c1ccncc1)N(C)S(C)(=O)=O` (configuration not stated), the INHIBITION is recorded as -22.2%.
The figure for `CCOCCN1CCC(C(=O)c2cc(F)ccc2F)CC1` is 43%.
The result for `CNC(=O)c1ccc(NC(=O)NC(C)c2cc(C)oc2C)cc1` (configuration not stated) reads 50.59%.
The result for `Cn1cc(CN2CC[C@H]3O[C@H](C(=O)NC4CC4)CC[C@H]32)c2ccccc21` reads -18.7%; that for `Cc1c(C)n2c(SCC(=O)N3CCOCC3)nnc2[nH]c1=O`, 33.59%.
On to `CCn1cnnc1C1CCN(C(=O)c2ccccc2OC)CC1`, for which the INHIBITION is listed as -45.23%.
The figure for `Cc1ncsc1C(=O)N(C)Cc1ccncc1` is -25.22%; for `Cn1cc(CN2CCOC(c3nccnc3-c3cccc(F)c3)C2)cn1` (configuration not stated) it is 11.74%; for `CC(C)OCCSCc1nnc(-c2cccc(F)c2)o1` it is 55.39%.
`CN(C)CCOc1ccccc1N1CCN(C(=O)C(C)(C)C#N)CC1`: the INHIBITION was -4.91%.
Turning to `O=c1[nH]nc(C2CC2)n1-c1cccc(Cl)c1`, the INHIBITION is given as -21.72%.
The figure for `OCCOCc1n[nH]c2c1CN(Cc1cccs1)C2` is 52.74%.
As for `CCc1nc(CNC(C)c2cccc(N3CCCC3=O)c2)cs1` (configuration not stated), the INHIBITION came to 0.45%.
The figure for `CC(C)Cn1cncc1CNC1CCSC1` (configuration not stated) is -18.33%; for `O=C(NCC1CC1)C1CN(C(=O)c2cccc(Cl)c2)CC12CCOCC2` (configuration not stated) it is 71.99%; for `COC(=O)c1ccc(CN(C)C(=O)c2cnsn2)cc1` it is -18.04%.
The figure for `Cc1noc(C)c1CNc1cccc(C(=O)N2CCCC(O)C2)c1` (configuration not stated) is -82.3%; for `Nc1cc(CCC2CN(Cc3ccc4c(c3)OCCO4)CCO2)ccn1` (configuration not stated) it is 23.87%.
With `CC(=O)c1c(F)cccc1NCC(O)C1CC1` (configuration not stated), the INHIBITION is on record as 31.96%.
The result for `O=C(NC[C@H]1OC[C@@H](NC2CCC(F)(F)CC2)[C@@H]1O)N1CCOCC1` reads 11.43%; that for `Cc1nc(N2CCCC2)nc2c1CCN(Cc1nccn1C)CC2`, 9.98%; that for `O=C1CCC2(CCC(NC3CCOC3)CC2)N1Cc1ccncc1` (configuration not stated), 56.76%.
The result for `c1cc(-c2cncc(C3CCNCC3)n2)n[nH]1` reads 29.25%; that for `Cc1cc(C)nc(C2CCN(C(=O)CCn3nnc4ccccc43)C2)n1` (configuration not stated), 13.22%; that for `Cc1nnc2n1CCN(CCC(=O)Nc1sccc1C#N)C2`, -7.41%.
Take `O=C(c1ccc(S(=O)(=O)NCC(F)F)cc1)N1C[C@H]2CNC[C@H]2C1`: the INHIBITION came out at 57.75%.
The result for `CNc1nc(N2CCN(Cc3ccsc3)C(CCO)C2)nc2c1CCC2` (configuration not stated) reads 35.43%.
Regarding `Cc1ccc(NC(=O)N2CCOC(C(N)=O)C2)cc1C(F)(F)F` (configuration not stated), the INHIBITION was 33.11%.
The figure for `N#Cc1nc(COc2ccc3c(c2)OCO3)oc1NC1CC1` is 51.42%.
As to `CCOC(=O)N1CCN(c2nc(NCCCO)c3ccccc3n2)CC1`, the INHIBITION is given as 7.14%.
The result for `CN1CCCC[C@@H]2[C@H]1[C@@H](c1ccccc1)CCN2S(=O)(=O)N1CCCC1` reads 49.9%; that for `Cc1ccc2[nH]c(CN(C)c3cc(CN)nc(C)n3)nc2c1`, 60.18%.
Turning to `c1csc(CN2C[C@@H]3OCCN(CC4CCCO4)[C@@H]3C2)c1` (some centres not stated), the INHIBITION is 20.13%.
The result for `CSC(C)C(=O)NS(=O)(=O)c1ccc(F)c(C(F)(F)F)c1` (configuration not stated) reads 51.48%; that for `Cc1nnsc1CN(C)C(=O)CN1CC2(CCNCC2)OC1=O`, -7.96%; that for `CCn1nc(C)c(CNCCn2cc(C)cn2)c1C`, -0.98%.
Regarding `COc1cccn(CC(=O)N2CCCC3(CCCCC3)C2)c1=O`, the INHIBITION is on record as 26.14%.
With `COc1ccc(C)cc1CC(=O)Nc1cc(C)n[nH]1`, the INHIBITION was found to be -19.45%.
The figure for `CN1CCC(c2cccc(-c3ccc(C(=O)O)cc3)n2)CC1` is -39.93%; for `O=C1[C@@H]2CN(C3CCOCC3)C[C@H]2CCN1CC1CC1` it is 27.65%.
The result for `O=C(NC1CCN(c2ncccc2F)C1)c1cccc(-n2ccnn2)c1` (configuration not stated) reads 25.78%; that for `CCCN1CCN(C(=O)c2cc3ccccc3cn2)[C@H]2CS(=O)(=O)C[C@H]21`, 35.01%; that for `CN(C)CCn1ccnc1C1CCCN(c2nccc3ccccc23)C1` (configuration not stated), 49.94%.

The values are drawn from ChEMBL document CHEMBL4513216, “Probing the Open Global Health Chemical Diversity Library for Multistage-Active Starting Points for Next-Generation Antimalarials” (ACS Infect Dis, 2020).
